# Rows were chosen to be rich in hits. Some 19% of all compounds tested hit in one or more screens of this group.
# HT1080 IDH1KD tx – toxicity to HT-1080 IDH1 knockdown cells (counter line); HT-1080 IDH1 knockdown viability, ATP luminescence, 48 h; Potency, µM (highest dose often 46.1 µM), for inactives: at the highest dose activity, negative = toxicity, most hits filed as cytotoxic; 360,000 tested, 2% active; AID 686971;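 further: potency means the concentration at half of the fitted maximal effect; 0% = DMSO wells and -100% = cell-free medium wells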
#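 Assay cells: HT-1080 with IDH1 knockdown, 750 per well, RPMI/5% FBS. Exposure: 48 h at 37 °C following 2 h pre-incubation. Read: CellTiter-Glo luminescence; fitted concentration-response, curve class assigned.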
# HT1080NT lethal – kills 2HG-producing HT-1080-NT fibrosarcoma cells; HT-1080-NT fibrosarcoma viability, CellTiter-Glo ATP luminescence, 48 h; Potency, µM (series often up to 46.1 µM), without a hit: top-dose activity, negative = less viability, hits mostly cytotoxic; 360,000 tested, 1.6% active; AID 686970;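 further: NT is the 2HG producing partner of a matched IDH1 knockdown line; potency means the concentration at half of the fitted maximal effect; 0% = DMSO-treated cells and -100% = media-only wells without cells; nearly all actives have a fitted effect of over 55% in size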
#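 HT-1080-NT; 750 cells/well; 5% FBS RPMI; 48 h compound, 37 degrees C; CellTiter-Glo luminescence; curve fitting and curve-class assignment.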
# IL1B secr inh – inhibitors of inflammasome signaling (IL-1 beta secretion); THP-1 LPS/ATP IL-1B secretion, AlphaLISA, 16 h; stronger effect = lower value; 360,000 tested, 4.7% active; activity change, % at 57.5 µM; in the data active means activity change below about -50%; inconclusive means mostly about -30% to -49%
#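 THP-1 cells pretreated 1 hr with compounds (up to 57.5 uM final), then stimulated with LPS (250 ng/mL final) plus ATP (1.25 mM final); secreted IL-1B measured by AlphaLISA after 16 hr, decreased signal indicating inhibition.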
# TDP1 cell noCPT – qHTS for Inhibitors of human tyrosyl-DNA phosphodiesterase 1 (TDP1): qHTS in cells in absence of CPT; AID 686978, 2013; 420,000 tested, 15% active; Potency, µM (series often up to 46.2 µM), for inactives: at the top dose activity change, negative = growth inhibition, hits mostly inhibitors; DT40 Tdp1-/- hTDP1 cells, no CPT, ATP luminescence, 48 h; further: potency means the concentration at half of the fitted maximal effect; nearly all actives have a fitted effect of over 55% in size
#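 Stably hTDP1-transfected Tdp1-null chicken DT40 cells were treated with library compounds minus camptothecin and grown for at least 48 hr at 37 °C, after which cellular ATP was quantified by luminescence.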
# TDP1 cell CPT – DT40-hTDP1 cell growth loss with CPT | chicken DT40 Tdp1-/-;hTDP1 cells + 20 nM CPT, ATP luminescence, 48 h | Potency, µM (series often up to 46.2 µM), for the others: top-dose activity change, negative = growth inhibition, most hits filed as inhibitors | 420,000 tested, 12% active; further: potency means the concentration at half of the fitted maximal effect; nearly all actives have a fitted effect of over 55% in size
#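 Chicken DT40 Tdp1-/- cells complemented with human TDP1, 400 cells/well, exposed to compounds plus 20 nM camptothecin for at least 48 h at 37 C; viability read as ATP content by CellTiter-Glo luminescence.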
# uPA generation – inhibitors of cell surface uPA generation; Potency, µM (highest dose often 38.3 µM), for inactives: at the highest dose activity change, negative = inhibition, most hits filed as inhibitors; 330,000 tested, 0.31% active; AID 540303; cell surface uPA generation assay, qHTS; active means well fitted inhibition curve with a large enough effect; inconclusive means small, poorly fitted or top-dose-only effect; inactive means no such curve, though single readings can be large or run the other way; tested in mouse RAW 264.7 cells; further: potency means the concentration at half of the fitted maximal effect; nearly all actives have a fitted effect of over 55% in size
# * marks the source's active call; other numbers are inactive results; ? = inconclusive; / = no result shown; [ ] = dose if it differs, or a comment. Unless noted, the call rests on the fitted dose curve; in most records, active means well fitted curve in the direction sought with a large enough effect; inconclusive means small, poorly fitted or top-dose-only effect, or another doubt; inactive means no such curve, though single readings can be large; an effect the other way counts as inactive or inconclusive. Unless noted, on the % scale 0 is the no-effect control and ±100 the full control effect.
SMILES,HT1080 IDH1KD tx,HT1080NT lethal,IL1B secr inh,TDP1 cell noCPT,TDP1 cell CPT,uPA generation
C#CCNC(=O)C1CCN(c2ccc(S(=O)(=O)N3CCOCC3)cc2Cl)CC1,-13%,3%,10,?,-15%,-10%
Cc1ccc2nc(NC(=O)CSc3nnc(C)c(=O)n3N)sc2c1,11%,1%,3,-12%,-7%,2%
Cc1ccc(S(=O)(=O)NCCc2nnc3ccc(N4CCOCC4)nn23)cc1,-1%,-2%,-15,-10%,-11%,/
CCN1CCN(c2ccc(S(=O)(=O)N3CCCCC3)cc2NC(=O)Cc2ccc(OC)cc2)CC1,?,?,-80*,?,-30%,2%
CCOC(=O)COn1c(=O)c(-c2ccco2)[n+]([O-])c2ccccc21,13%,11%,-69*,-3%,-15%,6%
COc1cc(/C=C/c2ccc3cccc(O)c3n2)ccc1O,?,-30%,?,16µM*,?,7%
Oc1ccccc1CNc1cnc2ccccc2c1,-22%,-26%,-11,23µM*,23µM*,-23%
COc1ccc(NS(=O)(=O)c2cccc(C(=O)N/N=C/c3c(F)c(F)c(F)c(F)c3F)c2)cc1,?,?,0,23µM*,21µM*,?
COc1ccc(NC(=O)CCN2CCN(c3ccccc3F)CC2)c(OC)c1,13%,24%,32,-17%,-1%,3%
Fc1ccc(Nc2nc(SCc3ccc(Cl)cc3)nc3ccccc23)cc1,/,/,/,-102%,?,/
O=C(CN1Cc2ccccc2OC(c2ccsc2)C1)N1CCN(Cc2ccc3c(c2)OCO3)CC1 (stereo not drawn),/,/,/,23µM*,-11%[9.04 µM],/
CCCCC(CC)CNC(=O)CN1C(=O)CSc2ccc(S(=O)(=O)N3CCOCC3)cc21 (stereo not drawn),/,/,/,13µM*,16µM*,/
COc1ccc2c(c1)CC/C(=C\Nc1ccc3c(c1)OCO3)C2=O,5%[9.24 µM],?,-87*,?,15µM*,?
CNc1ncncc1-c1ccc(C(=O)N(C)C)cc1,/,/,/,-1%,-3%,/
Cc1ccccc1-c1cnc(C(O)c2ccc(F)c(F)c2)[nH]1 (stereo not drawn),7%,-13%,-5,-14%,-6%,/
Cc1cc(C(=O)Cn2nc(C(=O)O)c3ccccc3c2=O)c(C)n1-c1ccc(F)cc1,-11%,-5%,-4,?,29µM*,-4%
CC1(NC(=O)CCc2nc3sc4c(c3c(=O)[nH]2)CCCC4)CCS(=O)(=O)C1 (stereo not drawn),-6%,-7%,35,-15%,0%,-4%
Cc1ccc(N2CC(C(=O)OCC(=O)Nc3ccc(Cl)cc3)CC2=O)cc1 (stereo not drawn),-3%,-3%[9.24 µM],-26,9%,-1%,-4%
COc1cc(CC(=O)Nc2ccc3nc(C)sc3c2)cc(OC)c1OC,0%,-18%,35,?,-21%,0%
C[C@H](CO)N1C[C@H](C)[C@@H](CN(C)Cc2ccncc2)OCc2cnnn2CCCC1=O,0%,?,13,-8%,-5%,/
CCCCn1c(N)c(N(CC(C)C)C(=O)CSc2nnc(C)n2-c2ccc(OC)cc2)c(=O)[nH]c1=O,2%,9%,1,15%,7%,3%
CCN=c1sc(C(=O)NCCc2ccccc2)cc(=O)n1CC,?,?,-10,18µM*,?,-9%
Cc1ccc(-c2cc3nc(-c4ccccc4)cc(N4CCOCC4)n3n2)cc1,-4%,-4%,-14,?,-29%,16%

# Screening results as filed in PubChem.
